# From the supplement of paper PMC6555819
# Columns and labels:
# Assay in all cases: PBM binding z-score (relative to random genomic background probes); higher = stronger binding; sequences stand for … in GC…GCGATTGACAGCGTAGAATGAAGG
# [1] = system: FXR:RXRa (NR concentration 270 nM, RXRa partner concentration 90 nM)
# Method in brief: (§1)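 Regression normalization was applied to scanned fluorescence from custom Agilent 4×180K protein-binding microarrays. Before scanning, arrays were incubated 1 h with ligand-free nuclear receptor dimers, and binding was detected with antibodies against each partner (one per run). Binding z-scores use the random background probes as reference.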
# [2] = system: LXRa:RXRa (NR concentration 270 nM, RXRa partner concentration 90 nM)
# Method in brief: as §1
# [3] = system: LXRa homodimer (NR concentration 270 nM)
# Method in brief: as §1
# [4] = system: LXRb:RXRa (NR concentration 270 nM, RXRa partner concentration 90 nM)
# Method in brief: as §1
# [5] = system: LXRb homodimer (NR concentration 270 nM)
# Method in brief: as §1
# [6] = system: PPARa:RXRa (NR concentration 270 nM, RXRa partner concentration 90 nM)
# Method in brief: as §1
# [7] = system: PPARg:RXRa (NR concentration 180 nM, RXRa partner concentration 90 nM)
# Method in brief: as §1
# [8] = system: PPARg:RXRa 270nM:90nM, anti-RXR (NR concentration 270 nM, RXRa partner concentration 90 nM)
# Method in brief: as §1
# [9] = system: PPARg:RXRa 30nM:10nM, anti-RXR (NR concentration 30 nM, RXRa partner concentration 10 nM)
# Method in brief: as §1
# [10] = system: PPARg:RXRa 90nM:30nM, anti-RXR (NR concentration 90 nM, RXRa partner concentration 30 nM)
# Method in brief: as §1
# [11] = system: PPARg:RXRa DBDmut IVT, anti-RXR (DBD mutation: RXRa K156A/R161A, NR concentration 270 nM, RXRa partner concentration 90 nM)
# Method in brief: as §1
# [12] = system: PPARg:RXRa IVT, anti-PPARg (NR concentration 270 nM, RXRa partner concentration 90 nM)
# Method in brief: as §1
# [13] = system: PPARg DBDmut:RXRa IVT, anti-PPARg (DBD mutation: PPARg1 K132A/R137A, NR concentration 270 nM, RXRa partner concentration 90 nM)
# Method in brief: as §1
# [14] = system: PPARg DBDmut IVT, anti-PPARg (DBD mutation: PPARg1 K132A/R137A, NR concentration 270 nM)
# Method in brief: as §1
# [15] = system: PPARg homodimer (NR concentration 180 nM)
# Method in brief: as §1
# [16] = system: PXR:RXRa (NR concentration 270 nM, RXRa partner concentration 90 nM)
# Method in brief: as §1
# [17] = system: PXR homodimer (NR concentration 270 nM)
# Method in brief: as §1
# [18] = system: RARa:RXR (NR concentration 270 nM, RXRa partner concentration 90 nM)
# Method in brief: as §1
# [19] = system: RARa homodimer (NR concentration 270 nM)
# Method in brief: as §1
# [20] = system: RARb:RXRa (NR concentration 270 nM, RXRa partner concentration 90 nM)
# Method in brief: as §1
Sequence,PBM binding z-score [1],PBM binding z-score [2],PBM binding z-score [3],PBM binding z-score [4],PBM binding z-score [5],PBM binding z-score [6],PBM binding z-score [7],PBM binding z-score [8],PBM binding z-score [9],PBM binding z-score [10],PBM binding z-score [11],PBM binding z-score [12],PBM binding z-score [13],PBM binding z-score [14],PBM binding z-score [15],PBM binding z-score [16],PBM binding z-score [17],PBM binding z-score [18],PBM binding z-score [19],PBM binding z-score [20]
GCTAGTTGGTCAGTCAAAGGTCACACACCGGTCG,3.52,4.41,4.17,3.94,0.493,4.62,5.33,5.92,4.22,5.9,1.51,3.42,-0.105,0.277,3.62,5.2,1.01,6.33,1.11,4.36
CCTGCTAGGTCAATGGTCAGGTAAAGCAGCTCGC,3.13,2.29,-0.153,1.46,-0.313,3.36,4.48,5.09,2.62,4.62,4.38,4.23,0.154,-0.732,1.38,0.832,-0.154,1.93,-0.238,3.81
CCTCGGAGGACAGAAGGTCATAGCTGTCCGCTTT,2.89,3.44,1.4,2.23,-0.526,3.17,0.58,1.68,-0.379,0.915,0.177,0.772,-1.55,-1.54,2.13,3.22,0.225,3.55,0.138,3.5
CAAACTGGGTCACAGAGGTCAAAGTCCGTGCGTA,6.46,6.47,6.04,5.99,1.68,6.5,9.86,7.93,6.54,8.19,7.82,8.76,4.79,4.1,3.96,6.74,9,7.06,0.622,5.21
CGTCCAAGGTCAGAGAGGTCAGTGATTGCCGAGT,5.58,5.02,2.88,4.28,0.656,4.54,3,3.95,0.692,2.55,3.12,3.08,-0.867,-0.653,4.12,5.79,10.6,4.66,1.54,5.09
ACTATTAGTTGAGACGAGGGCAACTGATAGGTTG,0.629,-0.0348,0.074,-0.0916,-0.0432,0.621,0.7,0.45,0.365,0.668,0.393,0.643,1.37,1.23,0.253,1.22,0.231,0.44,0.299,1.16
CGTCCAAGGTCAGCAGGTTAGTGAAAGCGACGTG,4.92,3.23,-0.206,2.36,-0.346,4.15,2.77,3.33,0.363,1.88,2.23,2.41,-0.261,-0.686,3.19,2.75,0.49,3.24,0.634,4.85
CTCGAAAGGTCGGTTGAGGGGAGTATACGGATAA,2.57,1.35,-0.151,1.35,0.377,2.39,0.359,0.861,-0.0851,0.567,-0.0517,0.459,0.19,0.356,0.859,1.51,-0.0252,1.79,-0.0195,3.02
TAGCCTAGGTCTTGGGCCAGTATACCACGCGAAC,-0.302,-0.359,-0.58,-0.334,-0.384,-0.242,0.0651,-0.286,-0.619,-0.51,-0.718,-0.4,-0.0485,-0.703,-0.0751,-0.448,-0.379,-0.298,-0.982,0.162
ACTAGTTGGTCAGCTCAGGTCACACACAATTCGG,1.73,1.66,1.68,1.95,0.675,2.03,1.04,0.796,-0.0327,0.521,1.24,2.1,0.448,1.3,1.64,3.54,0.961,2.58,1.11,2.7
TCGAGTAGGTCACCAATGGGGCATTCAGCTTTCT,3.29,3.16,-0.128,2.79,-0.57,4.45,5.85,5.14,2.8,4.74,5.54,6.57,0.462,0.45,1.71,2.42,-0.543,3.13,-0.919,3.84
ACTTACCGGTCAACGAGGTTATAGCACGCGTATA,2.61,3.17,2.47,1.96,1.3,2.3,1.3,1.2,0.21,0.785,1.22,1.9,0.959,1.45,1.88,2.33,1.42,2.38,1.15,3.08
ATCTCCAGGTAAAGATAGTTCAGTGAATGCAAAT,0.234,4.39,0.615,0.852,0.602,0.316,0.194,0.28,0.232,-0.042,0.28,0.419,1.11,1.09,0.798,1.1,1.1,0.0525,1.34,0.907
GCAGACCGGTGAAACGCAGGTAACTCAGGGTGGC,-0.668,-0.615,-0.629,-0.971,-1.86,-1.17,-0.0428,-1.18,-1.16,-1.16,-0.72,-0.532,-1.77,-1.81,-1.43,-0.781,-1.17,-0.497,-1.38,-0.191
